ATXN2 expr inh – Primary qHTS for Inhibitors of ATXN expression; HEK-293 ATXN2-luciferase reporter, luminescence, 24 h; Potency, µM (doses to about 57 µM), for the others: at the top dose activity change, negative = inhibition, hits mostly inhibitors; actives 0.72% (n = 360,000); AID 1745845, 2022; note: % is set by controls: 0 for no effect and ±100 for the full control effect; nearly all actives have a fitted effect of over 55% in size
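qHTS (up to 57 uM final) was run with 24 h compound exposure of reporter cells at 37 °C. Each well was multiplexed: SteadyGlo luminescence measured ATXN2-luciferase expression after a fluorogenic Gly-Phe-AFC viability readout (25 uM final).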
HepG2 tox – qHTS for Inhibitors of TGF-b: Cytotox Counterscreen | actives 0.76% (n = 410,000) | HepG2 CAGA-GFP viability, ATP luminescence, 18 h | Potency, µM (doses to about 46.1 µM), inactives show top-dose activity change, negative = cytotoxicity, actives largely listed as cytotoxic
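HepG2 CAGA-GFP cells (1000/well, DMEM with 1% FBS) received compound, then TGF-beta at 500 pg/mL final, and were incubated 18 hours at 37 degrees C. Viability was read by CellTiter-Glo luminescence. Media-only wells were set as complete cell-killing and DMSO as no toxicity.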
12-LOX inh – Primary qHTS assay for inhibitors of human arachidonate 12S-lipoxygenase (ALOX12): Round 2; Polyunsaturated fatty acid lipoxygenase ALOX12 (Homo sapiens), P18054; purified 12hLO, xylenol orange hydroperoxide absorbance; Potency, µM (series often up to 108 µM), inactives show at the highest dose activity change, negative = inhibition, usual class: inhibitors; actives 1.1% (n = 580,000); AID 1671190, 2021; note: % is set by controls: 0 for no effect and ±100 for the full control effect
Target sequence (P18054 whole entry, looked up): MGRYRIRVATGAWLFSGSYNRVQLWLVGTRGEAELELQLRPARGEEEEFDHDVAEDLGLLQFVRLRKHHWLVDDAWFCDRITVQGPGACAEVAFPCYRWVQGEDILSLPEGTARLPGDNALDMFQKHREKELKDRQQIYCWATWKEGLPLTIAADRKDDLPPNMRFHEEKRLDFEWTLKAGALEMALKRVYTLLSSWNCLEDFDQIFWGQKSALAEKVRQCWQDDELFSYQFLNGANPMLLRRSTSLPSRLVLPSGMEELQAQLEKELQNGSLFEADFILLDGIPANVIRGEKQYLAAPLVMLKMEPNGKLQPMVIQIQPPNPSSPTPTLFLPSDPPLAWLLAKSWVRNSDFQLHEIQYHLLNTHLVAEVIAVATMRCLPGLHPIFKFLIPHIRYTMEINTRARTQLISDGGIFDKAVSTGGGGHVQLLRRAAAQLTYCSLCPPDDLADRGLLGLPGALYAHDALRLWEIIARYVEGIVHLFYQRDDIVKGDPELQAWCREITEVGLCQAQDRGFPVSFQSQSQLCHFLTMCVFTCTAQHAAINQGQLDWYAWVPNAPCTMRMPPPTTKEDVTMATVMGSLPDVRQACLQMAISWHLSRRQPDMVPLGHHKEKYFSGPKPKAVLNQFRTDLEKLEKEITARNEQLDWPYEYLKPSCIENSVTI
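Purified human 12hLO (150 nM final) in 25 mM Hepes, 0.01% Triton X-100, pH 7.0 was preincubated 15 min at room temperature with compound. Then 40 uM arachidonic acid was added, 30 min. Hydroperoxide was read by Fe-XO absorbance ratio 573/405 nm.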
TGFb SMAD3 inh – qHTS for Inhibitors of TGF-b. actives 1.2% (n = 410,000). HepG2 CAGA-GFP TGF-b/SMAD3 reporter, GFP fluorescence, 18 h; TGF-beta stimulated, 500 pg/mL final. Potency, µM (series often up to 46.1 µM), inactives show top-dose activity, negative = inhibition, most hits filed as inhibitors; note: % is set by controls: 0 for no effect and ±100 for the full control effect; nearly all actives have a fitted effect of over 65% in size
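Inhibition of TGF-beta-driven CAGA-GFP reporter expression in HEPG2 cells is measured by cellular GFP fluorescence after 18 h stimulation with 500 pg/mL recombinant TGF-beta in 1% FBS medium at 37 degrees C.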
ATXN viability – Viability Counterscreen for Primary qHTS for Inhibitors of ATXN expression; actives 0.49% (n = 400,000); Potency, µM (highest dose often 56.7 µM), most hits filed as cytotoxic; S2 cells (HEK-293 line with an ATXN2-luciferase reporter) viability, CellTiter-Fluor protease fluorescence, 24 h; note: nearly all actives have a fitted effect of over 40% in size
* hit, by the source's call; i = inactive; ? = inconclusive; · = no result given; ! = not confirmed by another sample. Sampled rows, rich in hits. Any-hit rate of the full collection: about 2.7%. Calls come from the whole dose curve; as a rule, active = well fitted curve in the direction sought with a large enough effect; inconclusive = small, poorly fitted or top-dose-only effect, or another doubt; inactive = no such curve, though single readings can be large; an effect the other way counts as inactive or inconclusive. Potency is the fitted concentration of half-maximal effect.

SMILES | ATXN2 expr inh | HepG2 tox | 12-LOX inh | TGFb SMAD3 inh | ATXN viability
O=C(/C=C/c1ccccc1)CCN1CCCCC1 | ? | 20µM* | ? | 11.2µM* | ?
CC(C)(CO)NC(=O)C12CC3CCC(CC(C3)C1)C2 | · | · | 23.7% | · | ·
Cc1cc(C)c(C(N)C(=O)O)c(C)c1 (configuration not stated) | · | · | -9.8% | · | ·
CC1CCN(C(=O)CSc2n[nH]c(-c3cc(Br)ccc3O)n2)CC1 | · | · | 31.6µM* | · | ·
Cc1cc(C)c2c(c1)C1C=CCC1C(C(=O)O)N2 (configuration not stated) | · | 5.4% | · | -6.4% | ·
CN1/C(=C\C=C2/SC(=S)NC2=O)C(C)(C)c2ccccc21 | · | -40.0% | -18.6% | 35.2% | 28.2µM*
CC(=O)c1ccc(NC(=O)c2cn(-c3ccccc3)nc2-c2ccncc2)cc1 | 1.2% | -14.1% | 43.3% | -11.7% | ?
N#Cc1ccc(C(=O)N2CCC[C@H]2c2nc(-c3ccccc3)no2)cc1 | · | · | 3.2% | · | ·
CCOC(=O)c1ccc(-c2ccccc2)cc1 | · | · | 6.8% | · | ·
CC(Nc1ccc([N+](=O)[O-])cn1)c1ccc(C(F)(F)F)cc1 (configuration not stated) | · | · | -26.9% | · | ·
O=C(c1ccc(Cl)cc1)N(Cc1ccco1)Cc1ccco1 | · | -7.8% | -20.2% | 0.0% | ·
Cc1ccc(-c2cc(C(=O)Nc3cc(F)ccc3F)c3ccccc3n2)o1 | · | · | 7.94µM* | · | ·
COc1ccccc1C(=O)NCc1nnc2cc(-c3nc(C4CC4)no3)ccn12 | · | · | 34.5% | · | ·
O=C(CCN1CCN(c2ccccc2)CC1)N/N=C/c1ccccc1O | 26.7µM* | 1.3% | 0.3% | ? | i
CCc1ccc2c(CN3CCc4cc(S(N)(=O)=O)ccc43)cc(=O)oc2c1 | · | · | 14.1µM* | · | ·
CC(NC(=O)C1CCCC1)C(=O)NC(C)(C)C (configuration not stated) | · | · | 53.4% | · | ·
Nc1nc(SCc2coc(-c3cccc(Cl)c3)n2)n[nH]1 | · | · | 9.4% | · | ·
COc1ccc(NC(=O)NCCCN2CCN(c3cc(C)ccc3C)CC2)cc1 | ? | 12.6µM* | 15.5% | ? | ?
O=C1COc2ccc(C(=O)/C=C/c3ccccc3)cc2N1 | -1.3% | -15.0% | 0.6% | 8.91µM* | i
C#CC(C)(CC)NC(=O)/C=C/c1cc(OC)c(OC)c(OC)c1 (configuration not stated) | · | · | 3.4% | · | ·
Cc1noc(C)c1-c1cc(NCCN2CCOCC2)ncn1 | · | · | 39.8µM* | · | ·
CS(=O)(=O)c1cc(C(=O)NCCc2cccs2)ccc1Cl | · | · | 24.5% | · | ·
Cc1nc2ccccc2c(C)c1CC(=O)NCCc1ccccc1F | · | · | 17.8µM* | · | ·
CCn1c2ccccc2c2cc(/C=N/NC(=O)c3ccncc3)ccc21 | ? | -33.5% | 4.8% | 8.91µM* | ?
N#Cc1nc(-c2ccco2)oc1N1CCN(CC(=O)N(Cc2ccccc2F)C2CC2)CC1 | · | · | 39.1% | · | ·
SMILES | ATXN2 expr inh | HepG2 tox | 12-LOX inh | TGFb SMAD3 inh | ATXN viability
Cn1c(-c2ccc(F)cc2)cnc1NCc1cccc(F)c1 | 12.5% | -24.8% | ? | -12.2% | i
C=CCNC(=S)N/N=C/c1ccc(N(CC)Cc2ccccc2)cc1 | -15.3% | -3.2% | 50.1µM* | -16.7% | i
COc1ccccc1CNc1nc(NCc2cccc(OC)c2OC)c2sccc2n1 | 31.6µM* | -71.7% | ? | ? | ?
COCCCNC(=O)c1ccccc1-c1ncc(-c2ccccc2F)o1 | · | · | -9.2% | · | ·
Cc1cccc(NC(=S)Nc2cccc(C)n2)n1 | -13.2% | -12.5% | 0.0% | -23.2% | i
O=C(O)c1cccc(COc2ccccc2Cl)c1 | 0.708µM* | -27.3% | -7.3% | 0.2% | i
Cc1cc(SCC(=O)NC(=O)NC(C)(C)C)nc2ccccc12 | · | · | -18.9% | · | ·
Cc1ccc(C(C)C)c(OCC(O)CN2CCN(CCO)CC2)c1 (configuration not stated) | 2.4% | 7.0% | 10µM* | 9.0% | i
CCN(CC)S(=O)(=O)N(C)CC1COc2ccccc2O1 (configuration not stated) | · | · | 28.0% | · | ·
Cc1cc(C)nc(NC2=NCC(=O)N2c2ccc(Cl)cc2Cl)n1 | · | · | 34.6% | · | ·
N#CCc1ccc([N+](=O)[O-])cc1 | · | · | -7.7% | · | ·
O=C(/C=C/c1cccnc1)/C=C/c1cccnc1 | ? | 6.31µM* | 2.7% | 3.55µM* | ?
Cc1ccc(C(=O)NCCN2C3=NC[C@H](C)N3C[C@H]2Cc2ccc(O)cc2)cc1Br | ? | 0.5% | -27.2% | 1.7% | i
COc1cc(C2CC(=O)N3CN(c4ccc(C)c(Cl)c4)CSC3=C2C#N)ccc1O (configuration not stated) | · | · | 0.891µM* | · | ·
Cc1[nH]c2ccccc2c1C(c1c[nH]c2ccccc12)c1c(C)[nH]c2ccccc12 | · | -46.8% | · | 15.8µM* | ·
CC(=O)C1=C(O)C(=O)N(CCc2c[nH]c3ccccc23)C1c1ccc(O)cc1 (configuration not stated) | -4.5% | -6.0% | 8.91µM* | 0.0% | i
CCOC(=O)c1c(SCCN2CCCC2)n(-c2ccccc2)c(=S)n(-c2ccccc2)c1=O | 22.4µM* | -46.6% | -12.8% | ? | ?
Cc1ccc(NS(=O)(=O)c2cc(-c3cnc(C4CC4)o3)ccc2C)cc1Cl | -7.9% | 11.2µM* | ? | 7.08µM* | i
CC1(C)N=C(N)N=C(N)N1c1ccc(OCC(=O)N2CCOCC2)c(Cl)c1 | · | 0.1µM* | -25.1% | -5.2% | i
Cc1ccc(-c2cc(NC(=O)CCl)n(-c3ccccc3)n2)cc1 | ? | -104.2% | ? | ? | ?
CCc1ccc(S(=O)(=O)NC(=S)Nc2ccccc2)cc1 | -35.9% | -4.3% | 44.7µM* | 5.9% | ?
CC1(C)CC(=O)c2cc(-c3nc(-c4ccc(F)cc4)cs3)c(=O)[nH]c2C1 | 14.0% | -27.7% | 50.1µM* | 0.8% | i
CC(C)c1cccc(NC(=O)CC2(C(=O)O)CCCCC2)c1 | · | · | -39.5% | · | ·
COc1ccc(CNCC(O)(c2ccccc2)c2ccc(Cl)cc2)cc1 (configuration not stated) | ? | 15.8µM* | ? | ? | i
Cc1nc2nc(C(F)(F)F)[nH]n2c(=O)c1Cc1ccccc1Cl | · | · | -32.0% | · | ·
O=C(Nc1ccn(CCCNC2CCN(Cc3ccccc3)CC2)c(=O)n1)OCc1ccccc1 | ? | 6.31µM* | -26.4% | -1.1% | ?
O=[N+]([O-])c1ccc(NC(=S)NCCc2ccc(F)cc2)cc1 | ? | 12.6µM* | ? | ? | ?
